{"source": "PubChem BioAssay (NCATS)", "note": "Records with an inconclusive call do not appear. Calls of active or inactive are those of the source. The call rests on the fitted dose curve; in most records, active means well fitted inhibition curve with a large enough effect; inconclusive means small, poorly fitted or top-dose-only effect; inactive means no such curve, though single readings can be large or run the other way. On the % scale 0 is the no-effect control and ±100 the full control effect; potency means the concentration at half of the fitted maximal effect.", "data": [{"assay": "qHTS for Inhibitors of the Aldehyde Dehydrogenase Family (ALDH1A2, ALDH1A3, ALDH2, ALDH3A1) (AID 2061307); further: nearly all actives have a fitted effect of over 50% in size; on Potency: test system not described further here", "conditions": "ALDH inhibition qHTS; series mostly up to 50.3 µM; activity change, negative = inhibition: at the top concentration", "values": [{"smiles": "Cc1ccc(-n2ncc3c(Nc4cccc(C(=O)O)c4)ncnc32)cc1", "activity change, negative = inhibition": "0% (inactive)"}, {"smiles": "O=C(Nc1ccccc1OC(F)(F)F)c1csc(-c2ccc(F)cc2)n1", "activity change, negative = inhibition": "-41.5% [at 34.4 µM] (inactive)"}, {"smiles": "CC/C=C\\C/C=C\\C/C=C\\C/C=C\\C/C=C\\C/C=C\\CCC(=O)NCCN(C)C", "activity change, negative = inhibition": "-5.58% (inactive)"}, {"smiles": "O=C1C=CC(=O)N1c1cccc(Br)c1", "Potency": "0.0896 µM (active)"}, {"smiles": "Cc1ccccc1C(=O)c1no[n+]([O-])c1C(=O)c1ccccc1C", "Potency": "10 µM (active)"}, {"smiles": "Cc1cc(=O)n2[nH]c(NC(=O)c3ccccc3)nc2n1", "activity change, negative = inhibition": "-36% (inactive)"}, {"smiles": "CCc1cccc(CC)c1-n1c(C)c(C(=O)NC2CC2)cc(-c2nc(-c3ccc(Cl)cc3)cs2)c1=O", "activity change, negative = inhibition": "-11.7% (inactive)"}, {"smiles": "Nc1nc(NCc2ccccc2)c2ccccc2n1", "Potency": "10 µM (active)"}, {"smiles": "Cc1cccc(NC(=O)C2CC(=O)N(c3ccc(S(=O)(=O)N(C)C)cc3)C2)n1", "note": "(stereo not drawn)", "activity change, negative = inhibition": "-6.51% (inactive)"}, {"smiles": "CC(NC(=O)c1ccco1)c1nc(-c2ccccc2)no1", "note": "(stereo not drawn)", "activity change, negative = inhibition": "-45.8% [at 34.4 µM] (inactive)"}, {"smiles": "O=C(O)c1cccc(COc2cccc([N+](=O)[O-])c2)c1", "Potency": "0.269 µM (active)"}, {"smiles": "O=C(c1ccc(F)cc1)c1no[n+]([O-])c1C(=O)c1ccc(F)cc1", "Potency": "12.7 µM (active)"}, {"smiles": "COc1ccc(NC(=O)Cn2ncc3ccccc3c2=O)cc1S(=O)(=O)N1CCOCC1", "activity change, negative = inhibition": "-4.56% (inactive)"}, {"smiles": "COc1ccc(-n2ccc(C(=O)Nc3cccnc3OC)n2)cc1", "activity change, negative = inhibition": "-82.8% [at 34.4 µM] (inactive)"}, {"smiles": "O=C(Nc1ccn[nH]1)c1ccn(-c2cccc(F)c2)n1", "activity change, negative = inhibition": "-23.3% [at 34.4 µM] (inactive)"}, {"smiles": "COCCN(CC(=O)Nc1cccc(C)c1C)C(=O)c1cc2c(s1)CCC2", "activity change, negative = inhibition": "-5.3% (inactive)"}, {"smiles": "N#Cc1ccc(C(=O)Nc2nnc(C3=COCCO3)o2)cc1", "activity change, negative = inhibition": "-19.6% (inactive)"}, {"smiles": "Cc1c(P(=S)(c2ccccc2)c2ccccc2)[n+]2ccccc2n1C/C=C/c1cccc(Br)c1", "Potency": "3.16 µM (active)"}]}]}
